Where “and” joins values, the source holds several entries; their conditions need not be identical. Identical values can stand only once. About 83,000 compounds went through this panel and 20% of them were active in at least one assay; those are over-represented in the sample as a whole.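 Treatment: one concentration, 48 hours, 96-well format. Scoring: percent growth, with anything below 10 considered active.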 Calls of active or inactive are those of the source.

Test in all cases: NCI-60 one-dose screen, 48 h (100 = growth as untreated, 0 = no growth, -100 = all killed)
The test system of assay [1] is NCI-H226 lung. The following applies: 10 µM.
For assay [2], the system named is NCI-H322M lung. The following applies: 10 µM.
Assay [3] concerns HOP-62 NSCLC. The following applies: 10 µM.
The subject of assay [4] is NCI-H460 lung. The following applies: 10 µM.
Assay [5] concerns A549/ATCC NSCLC. The following applies: 10 µM.
The subject of assay [6] is 786-0 renal. The following applies: 10 µM.
Assay [7] relates to COLO 205 colon. The following applies: 10 µM.
The test system of assay [8] is DU-145 prostate. The following applies: 10 µM.
In assay [9] the test system is SF-268 CNS. The following applies: 10 µM.
The subject of assay [10] is SF-295 CNS. The following applies: 10 µM.
The subject of assay [11] is SF-539 CNS. The following applies: 10 µM.
For assay [12], the system named is HCT-15 colon. The following applies: 10 µM.
For assay [13], the system named is HT29 colon. The following applies: 10 µM.
Assay [14] concerns SNB-75 CNS. The following applies: 10 µM.
The test system of assay [15] is SNB-19 CNS. The following applies: 10 µM.
For assay [16], the system named is PC-3 prostate. The following applies: 10 µM.
Assay [17] concerns EKVX NSCLC. The following applies: 10 µM.
Assay [18] has as its system UO-31 renal. The following applies: 10 µM.
Assay [19] concerns ACHN renal. The following applies: 10 µM.
In assay [20] the test system is HL-60(TB) leukemia. The following applies: 10 µM unless noted.

For `CC1=C[C@H]2O[C@@H]3C[C@@H](O)[C@](C)([C@@]2(C)CC1)[C@@]31CO1`, the growth in [1] was 29.9% (inactive); in assay [2] it was 24.9% (inactive); in [3], 15.7% (inactive); in assay [4], 13.2% (inactive); in assay [5] it was 16.2% (inactive); in assay [6], 24.1% (inactive). Besides, the growth in assay [7] is 3.33% (active); in assay [8] it was 19.4% (inactive); in [9], 29.3% (inactive); in assay [10], 27.2% (inactive); in [11] it was 23.9% (inactive); in assay [12], 20.8% (inactive). Further, the growth in assay [13] was 11.4% (inactive); in assay [14], 28.7% (inactive); in assay [15], 18.9% (inactive); in [16] it was 31.5% (inactive); in [17], 38.3% (inactive); in assay [18] it was 16.7% (inactive). The growth in assay [19] is 22.2% (inactive); in [20], -20.9% (active).
Take `CN(CCF)/N=N/c1nc[nH]c1C(N)=O`: the growth is 47.6% (inactive) in assay [1]; 60% (inactive) in [2]; 26.5% (inactive) in assay [3]; 38.6% (inactive) in assay [4]; 98.8% (inactive) in assay [5]; 41.8% (inactive) in assay [6]. Besides, the growth in [7] is 39.1% (inactive); in assay [8], 24.6% (inactive); in [9], 36.8% (inactive); in assay [10], 19.9% (inactive); in assay [11] it was 38.5% (inactive); in assay [12] it was 57.6% (inactive). In addition, the growth in assay [13] was 42% (inactive); in assay [14], 31.4% (inactive); in [15] it was 98.8% (inactive); in [16], 55.1% (inactive); in assay [17] it was 75.9% (inactive); in [18], 21.1% (inactive). In assay [19], the growth was 36.6% (inactive).
Regarding `C[C@@H]1C[C@H]2C(=O)O[C@@H](C)C(NC(=O)[C@H](Cc3cc(F)cc(F)c3)NC(=O)Nc3ccc(OS(=O)(=O)F)cc3)C(=O)N3CCC[C@H]3C(=O)N3CCO[C@H](C)[C@H]3C(=O)N[C@@H](CO)C(=O)N2C1` (some centres undefined), the growth is -3.99% (active) in assay [1]; 54% (inactive) in assay [2]; 33% (inactive) in [3]; 17% (inactive) in [4]; 31% (inactive) in assay [5]; 42.7% (inactive) in assay [6]. Besides, the growth was -19.1% (active) in assay [7]; 28% (inactive) in assay [8]; 33.2% (inactive) in assay [9]; 11.4% (inactive) in assay [10]; 39.5% (inactive) in assay [11]; 82.9% (inactive) in [12]. The growth in assay [13] is 34.6% (inactive); in assay [14], 34.4% (inactive); in assay [15], 24.2% (inactive); in assay [16], 19.9% (inactive); in assay [17], 34% (inactive); in [18], 88.7% (inactive). In addition, the growth in assay [19] is 93.5% (inactive); in assay [20] it was 13.3% (inactive).
For the molecule `COC(=O)[C@H]1[C@@H](O)[C@@]2(O)c3c(OC)cc(OC)cc3O[C@@]2(c2ccc(OC)cc2)[C@@H]1c1ccccc1`, the growth was 3.03% (active) in assay [1]; -19% (active) in [2]; -11.6% (active) in assay [3]; 2.19% (active) in [4]; -14.9% (active) in assay [5]; 0.303% (active) in [6]. The growth in [7] is -71% (active); in assay [8] it was -9.42% (active); in assay [9] it was 0.0752% (active); in [10] it was -14.4% (active); in [11] it was -25.6% (active); in assay [12], -3.06% (active). Further, the growth was -34.3% (active) in assay [13]; -6.18% (active) in assay [14]; -4.86% (active) in assay [15]; -7.51% (active) in assay [16]; -5.16% (active) in assay [17]; -20.5% (active) in [18]. The growth in [19] was -23% (active); in [20], -21.8% (active).
Consider `C/C=C/CC(C)C(O)[C@H](NC(=O)[C@@H]1CCCN1C(=O)C(C)(C)NC(=O)CCCCCCCCC)C(=O)NC(C)(C)C(=O)N[C@@H](CCC(N)=O)C(=O)N[C@H](CCC(N)=O)C(=O)NC(C)(C)C(=O)NC(C)(C)C(=O)N[C@@H](CCC(N)=O)C(=O)N[C@H](CC(C)C)C(=O)N[C@H](CO)CC(C)C` (some centres undefined), for which the growth in assay [1] is 24.6% (inactive) and -36.3% (active); in assay [2] it was 39.9% (inactive) and -7.7% (active); in [3], 20.7% (inactive) and -41.7% (active); in [4], 17.1% (inactive) and -70% (active); in assay [5] it was 49.3% (inactive) and 26.3% (inactive); in assay [6], 14.2% (inactive) and -83.8% (active). For the same molecule, the growth was -82.7% (active) and -41.1% (active) in assay [7]; -71% (active) and -43.1% (active) in assay [8]; -14.2% (active) and -46.2% (active) in [9]; -20.9% (active) and -75.3% (active) in [10]; -33.1% (active) and -100% (active) in [11]; 4.12% (active) and 4.44% (active) in [12]. The growth in assay [13] was 4.29% (active) and 5.04% (active); in [14], -15.2% (active) and -83.2% (active); in assay [15], 14.5% (inactive) and -95.4% (active); in assay [16], 15.8% (inactive) and -29.7% (active); in assay [17], 22.6% (inactive) and -41.8% (active); in assay [18], 39.7% (inactive) and -38.5% (active). For the same molecule, the growth in assay [19] was 43.7% (inactive) and -32% (active); in [20], -52.1% (active) and -47.2% (active).
As to `CC1=C(CCC=NNC(N)=O)C2=C(C)C3(CC3)[C@@](C)(O)C(=O)C2=C1`, the growth in assay [1] is -41.6% (active); in assay [2], -16.2% (active); in assay [3], -55.2% (active); in assay [4], -29.2% (active); in assay [5] it was 4.54% (active); in [6], -37.6% (active). Moreover, the growth in assay [7] is -86.4% (active); in assay [8] it was -9.85% (active); in assay [9], -17.8% (active); in assay [10], -6.5% (active); in [11], -58.5% (active); in [12] it was -16.6% (active). The growth in assay [13] was -9.67% (active); in [14], -63.9% (active); in [15], 3.45% (active); in assay [16], 1.22% (active); in assay [17] it was -12.8% (active); in assay [18], -29.1% (active). Further, the growth in assay [19] was -10.3% (active); in assay [20], 5.99% (active).
